# Results as given in the supplement of paper PMC10849652.
# The full data set covers some 8,800 targets. This sample favours those with a hit. About 0.5% of all pairs of compound and target were hits. Values without a mark were called inactive.
# Key:
# Test in all cases: log2 fold change, soluble protein after heating vs DMSO (PISA); higher = thermal stabilisation; K562 lysate, 10 uM; active = over 0.2 and 3.5 SD of the protein, either way, in both replicates (recomputed)
# lapatinib = compound: CS(=O)(=O)CCNCc1ccc(-c2ccc3ncnc(Nc4ccc(OCc5cccc(F)c5)c(Cl)c4)c3c2)o1 [lapatinib]
# Method in brief: (§1)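 Quantification was by TMTpro 16plex LC-MS/MS with equalised channel sums, applied to the supernatant after 21,000xg for 90 min. Samples were crude K562 extract at 1 mg/mL protein in PBS pH 7.4 with 1 mM MgCl2, treated with 10 μM compound for 30 min, heated for 3 min across 48°C-58°C, pooled and brought to 0.5% NP-40 at 4°C. Values are log-two fold changes in thermal stability relative to solvent controls, from duplicates.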
# pictilisib = compound: CS(=O)(=O)N1CCN(Cc2cc3nc(-c4cccc5[nH]ncc45)nc(N4CCOCC4)c3s2)CC1 [pictilisib]
# Method in brief: as §1
# crizotinib = compound: C[C@@H](Oc1cc(-c2cnn(C3CCNCC3)c2)cnc1N)c1c(Cl)ccc(F)c1Cl [crizotinib]
# Method in brief: as §1
# [1] = compound: C[C@H](C1=CC=C(C=C1)C(=O)NC2=C3C=CNC3=NC=C2)N
# Method in brief: as §1
# duvelisib = compound: C[C@H](Nc1ncnc2nc[nH]c12)c1cc2cccc(Cl)c2c(=O)n1-c1ccccc1 [duvelisib]
# Method in brief: as §1
# gandotinib = compound: Cc1cc(Nc2cc(CN3CCOCC3)c3nc(C)c(Cc4ccc(Cl)cc4F)n3n2)n[nH]1 [gandotinib]
# Method in brief: as §1
# tozasertib = compound: Cc1cc(Nc2cc(N3CCN(C)CC3)nc(Sc3ccc(NC(=O)C4CC4)cc3)n2)n[nH]1 [tozasertib]
# Method in brief: as §1
# doramapimod = compound: Cc1ccc(-n2nc(C(C)(C)C)cc2NC(=O)Nc2ccc(OCCN3CCOCC3)c3ccccc23)cc1 [doramapimod]
# Method in brief: as §1
# bafetinib = compound: Cc1ccc(NC(=O)c2ccc(CN3CC[C@H](N(C)C)C3)c(C(F)(F)F)c2)cc1Nc1nccc(-c2cncnc2)n1 [bafetinib]
# Method in brief: as §1
# [2] = compound: Cc1cccc(CC(=O)N2CCc3c2ccc(-c2cn(C)c4ncnc(N)c24)c3F)n1
# Method in brief: as §1
# Sequence of UniProt Q9UEE5 (Q9UEE5 whole entry, looked up): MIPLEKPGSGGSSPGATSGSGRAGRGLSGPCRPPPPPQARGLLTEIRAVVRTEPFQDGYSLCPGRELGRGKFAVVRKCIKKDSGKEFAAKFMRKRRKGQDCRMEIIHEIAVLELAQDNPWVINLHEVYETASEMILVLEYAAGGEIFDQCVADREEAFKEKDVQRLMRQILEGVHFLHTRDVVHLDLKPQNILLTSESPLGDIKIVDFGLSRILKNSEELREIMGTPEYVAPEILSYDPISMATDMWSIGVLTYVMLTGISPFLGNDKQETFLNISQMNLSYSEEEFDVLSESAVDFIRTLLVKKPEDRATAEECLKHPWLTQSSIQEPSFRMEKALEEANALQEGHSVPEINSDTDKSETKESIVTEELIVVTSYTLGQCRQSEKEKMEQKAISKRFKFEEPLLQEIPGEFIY
# Sequence of UniProt Q8NDV3 (Q8NDV3 whole entry, looked up): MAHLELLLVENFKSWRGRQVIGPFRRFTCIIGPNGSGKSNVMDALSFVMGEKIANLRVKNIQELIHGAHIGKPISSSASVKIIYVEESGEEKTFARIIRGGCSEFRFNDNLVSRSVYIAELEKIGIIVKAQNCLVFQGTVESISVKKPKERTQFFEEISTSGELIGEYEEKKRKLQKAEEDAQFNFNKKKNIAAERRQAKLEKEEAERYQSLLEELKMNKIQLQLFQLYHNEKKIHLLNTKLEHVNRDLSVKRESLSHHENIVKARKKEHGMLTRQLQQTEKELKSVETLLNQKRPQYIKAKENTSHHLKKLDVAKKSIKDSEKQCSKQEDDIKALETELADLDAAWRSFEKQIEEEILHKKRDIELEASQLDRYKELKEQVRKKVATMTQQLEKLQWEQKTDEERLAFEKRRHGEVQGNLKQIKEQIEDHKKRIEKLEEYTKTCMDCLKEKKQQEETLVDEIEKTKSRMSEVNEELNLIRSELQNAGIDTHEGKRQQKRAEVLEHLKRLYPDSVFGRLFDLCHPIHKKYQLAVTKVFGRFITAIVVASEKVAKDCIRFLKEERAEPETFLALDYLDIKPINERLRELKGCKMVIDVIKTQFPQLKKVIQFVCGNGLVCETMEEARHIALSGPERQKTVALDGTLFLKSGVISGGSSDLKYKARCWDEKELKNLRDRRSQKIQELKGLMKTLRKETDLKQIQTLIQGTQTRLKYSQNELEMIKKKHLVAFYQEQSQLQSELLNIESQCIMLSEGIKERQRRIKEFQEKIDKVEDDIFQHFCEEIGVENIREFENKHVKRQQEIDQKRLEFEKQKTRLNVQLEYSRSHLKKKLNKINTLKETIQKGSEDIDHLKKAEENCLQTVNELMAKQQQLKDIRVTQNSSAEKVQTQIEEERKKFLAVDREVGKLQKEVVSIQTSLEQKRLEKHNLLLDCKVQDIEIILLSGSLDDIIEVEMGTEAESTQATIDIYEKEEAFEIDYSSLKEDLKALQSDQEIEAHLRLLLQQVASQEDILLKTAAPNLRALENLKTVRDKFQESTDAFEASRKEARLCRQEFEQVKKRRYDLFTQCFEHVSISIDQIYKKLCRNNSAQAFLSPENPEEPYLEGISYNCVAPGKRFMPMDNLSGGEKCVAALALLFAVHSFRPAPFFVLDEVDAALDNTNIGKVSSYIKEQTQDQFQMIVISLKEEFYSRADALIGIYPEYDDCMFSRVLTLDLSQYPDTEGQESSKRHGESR
# Sequence of UniProt O60225 (O60225 whole entry, looked up): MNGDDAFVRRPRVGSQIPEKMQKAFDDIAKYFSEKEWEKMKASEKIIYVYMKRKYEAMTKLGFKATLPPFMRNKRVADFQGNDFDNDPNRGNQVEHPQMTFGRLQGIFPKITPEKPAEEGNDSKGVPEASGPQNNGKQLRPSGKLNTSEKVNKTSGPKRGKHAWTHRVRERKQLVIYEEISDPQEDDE
# Sequence of UniProt Q13309 (Q13309 whole entry, looked up): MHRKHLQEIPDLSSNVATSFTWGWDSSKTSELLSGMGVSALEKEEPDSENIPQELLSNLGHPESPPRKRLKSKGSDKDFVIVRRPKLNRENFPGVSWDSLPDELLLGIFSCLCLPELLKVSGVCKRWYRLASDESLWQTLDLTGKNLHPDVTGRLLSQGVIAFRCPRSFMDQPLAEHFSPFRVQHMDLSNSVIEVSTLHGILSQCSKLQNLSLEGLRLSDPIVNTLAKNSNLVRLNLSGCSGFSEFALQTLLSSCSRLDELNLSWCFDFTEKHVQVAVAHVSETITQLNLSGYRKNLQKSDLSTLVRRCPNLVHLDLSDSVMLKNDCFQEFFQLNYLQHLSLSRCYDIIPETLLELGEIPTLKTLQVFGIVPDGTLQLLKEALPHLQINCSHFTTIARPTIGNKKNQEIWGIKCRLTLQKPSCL
# Sequence of UniProt Q9UHW9 (Q9UHW9 whole entry, looked up): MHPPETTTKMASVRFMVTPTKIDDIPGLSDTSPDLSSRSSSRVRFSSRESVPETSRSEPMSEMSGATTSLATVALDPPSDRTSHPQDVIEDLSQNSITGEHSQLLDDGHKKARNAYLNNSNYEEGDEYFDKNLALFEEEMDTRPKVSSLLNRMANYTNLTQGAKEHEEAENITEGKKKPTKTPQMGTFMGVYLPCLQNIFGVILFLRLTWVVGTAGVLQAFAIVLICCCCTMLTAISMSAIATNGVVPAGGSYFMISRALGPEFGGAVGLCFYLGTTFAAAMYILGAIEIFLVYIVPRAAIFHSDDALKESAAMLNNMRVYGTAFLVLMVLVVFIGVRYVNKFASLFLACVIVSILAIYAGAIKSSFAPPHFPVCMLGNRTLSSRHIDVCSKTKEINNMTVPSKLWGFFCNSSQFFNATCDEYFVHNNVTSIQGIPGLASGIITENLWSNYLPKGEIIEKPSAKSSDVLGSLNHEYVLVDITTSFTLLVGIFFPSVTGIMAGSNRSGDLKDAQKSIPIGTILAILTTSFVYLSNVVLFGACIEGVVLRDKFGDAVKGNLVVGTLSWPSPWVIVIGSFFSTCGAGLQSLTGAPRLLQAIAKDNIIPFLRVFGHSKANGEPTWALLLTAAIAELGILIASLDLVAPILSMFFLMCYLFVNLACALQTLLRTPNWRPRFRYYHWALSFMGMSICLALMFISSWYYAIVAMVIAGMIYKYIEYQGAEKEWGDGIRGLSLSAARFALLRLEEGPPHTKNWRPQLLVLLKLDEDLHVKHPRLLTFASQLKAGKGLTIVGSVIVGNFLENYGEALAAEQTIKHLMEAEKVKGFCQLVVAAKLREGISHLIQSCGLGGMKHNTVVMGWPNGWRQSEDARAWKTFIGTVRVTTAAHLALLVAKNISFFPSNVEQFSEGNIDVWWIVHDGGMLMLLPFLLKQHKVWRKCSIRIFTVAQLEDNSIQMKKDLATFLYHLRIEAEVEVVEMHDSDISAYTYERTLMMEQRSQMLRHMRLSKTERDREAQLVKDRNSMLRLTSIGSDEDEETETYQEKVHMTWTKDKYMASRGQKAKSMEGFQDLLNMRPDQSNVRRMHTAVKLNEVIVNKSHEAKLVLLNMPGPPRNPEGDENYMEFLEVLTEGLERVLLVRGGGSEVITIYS
# Sequence of UniProt Q13487 (Q13487 whole entry, looked up): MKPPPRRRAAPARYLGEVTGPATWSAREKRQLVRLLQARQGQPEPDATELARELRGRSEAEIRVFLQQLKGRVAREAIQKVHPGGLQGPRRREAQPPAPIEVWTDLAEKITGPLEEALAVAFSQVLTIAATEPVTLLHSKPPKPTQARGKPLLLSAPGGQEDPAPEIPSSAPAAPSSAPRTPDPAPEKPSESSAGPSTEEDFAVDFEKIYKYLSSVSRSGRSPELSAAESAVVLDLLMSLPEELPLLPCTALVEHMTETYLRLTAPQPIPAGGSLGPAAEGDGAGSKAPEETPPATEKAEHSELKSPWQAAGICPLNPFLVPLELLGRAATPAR
# Sequence of UniProt O95793 (O95793 whole entry, looked up): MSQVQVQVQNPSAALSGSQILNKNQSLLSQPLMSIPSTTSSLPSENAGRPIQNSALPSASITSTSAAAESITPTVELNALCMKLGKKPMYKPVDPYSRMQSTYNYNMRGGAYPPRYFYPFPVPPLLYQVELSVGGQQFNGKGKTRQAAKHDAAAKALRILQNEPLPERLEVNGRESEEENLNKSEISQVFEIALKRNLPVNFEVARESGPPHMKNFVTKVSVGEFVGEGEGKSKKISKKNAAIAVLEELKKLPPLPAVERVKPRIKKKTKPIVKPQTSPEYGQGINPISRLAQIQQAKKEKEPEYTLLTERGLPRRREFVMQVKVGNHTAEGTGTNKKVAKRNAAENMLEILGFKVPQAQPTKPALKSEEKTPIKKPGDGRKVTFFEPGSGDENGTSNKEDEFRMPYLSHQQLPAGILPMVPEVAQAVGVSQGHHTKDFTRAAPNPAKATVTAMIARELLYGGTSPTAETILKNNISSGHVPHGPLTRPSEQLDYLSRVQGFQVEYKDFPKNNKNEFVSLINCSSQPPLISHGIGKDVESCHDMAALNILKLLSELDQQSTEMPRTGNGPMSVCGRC
# Sequence of UniProt Q9UJZ1 (Q9UJZ1 whole entry, looked up): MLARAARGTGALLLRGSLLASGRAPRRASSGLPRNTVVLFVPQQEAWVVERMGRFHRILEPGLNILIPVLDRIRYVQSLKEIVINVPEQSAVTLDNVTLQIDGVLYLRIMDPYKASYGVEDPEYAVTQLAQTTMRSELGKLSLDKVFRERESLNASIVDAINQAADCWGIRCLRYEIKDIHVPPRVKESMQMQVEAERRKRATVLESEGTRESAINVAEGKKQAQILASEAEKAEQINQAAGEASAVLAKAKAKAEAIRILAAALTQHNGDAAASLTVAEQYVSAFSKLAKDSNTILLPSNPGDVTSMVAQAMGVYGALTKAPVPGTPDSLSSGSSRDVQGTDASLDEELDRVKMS
# Sequence of UniProt Q96CQ1 (Q96CQ1 whole entry, looked up): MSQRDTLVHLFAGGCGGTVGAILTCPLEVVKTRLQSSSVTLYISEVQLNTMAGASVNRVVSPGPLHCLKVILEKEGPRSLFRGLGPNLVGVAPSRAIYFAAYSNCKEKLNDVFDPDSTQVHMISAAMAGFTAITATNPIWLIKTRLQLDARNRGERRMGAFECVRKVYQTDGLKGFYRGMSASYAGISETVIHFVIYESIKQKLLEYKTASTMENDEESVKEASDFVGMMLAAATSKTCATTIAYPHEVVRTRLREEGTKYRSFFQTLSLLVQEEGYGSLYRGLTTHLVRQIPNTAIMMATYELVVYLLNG
Target,log2 fold change (lapatinib),log2 fold change (pictilisib),log2 fold change (crizotinib),log2 fold change [1],log2 fold change (duvelisib),log2 fold change (gandotinib),log2 fold change (tozasertib),log2 fold change (doramapimod),log2 fold change (bafetinib),log2 fold change [2]
SMC3 (UniProt Q9UQE7),0.007,0.006,0.011,0.037,-0.01,-0.013,0.001,-0.007,-0.021,-0.012
SSNA1 (UniProt O43805),0.012,-0.015,0.138,0.003,-0.038,0.061,0.045,0.019,-0.014,-0.034
STN1 (UniProt Q9H668),0.128,-0.201,-0.068,-0.235,,-0.212,-0.059,-0.101,-0.176,-0.028
SKA1 (UniProt Q96BD8),0.001,0.043,0.009,-0.032,0.042,0.001,0.086,0.037,-0.029,0.024
SLC25A38 (UniProt Q96DW6),-0.093,-0.026,-0.044,-0.072,0.173,-0.055,0.391 (active),-0.024,-0.025,0.112
SMG6 (UniProt Q86US8),0.009,-0.032,0.028,-0.097,-0.1,0.025,-0.096,0.051,-0.049,0.039
SMAD2 (UniProt Q15796),-0.006,-0.042,-0.055,-0.073,-0.066,-0.006,-0.027,-0.025,-0.005,0.06
STOML2 (UniProt Q9UJZ1),0.013,-0.021,0.028,0.089,0.035,0.015,0.012,-0.032,0.033,-0.023
SH3BP2 isoform 4 (UniProt P78314),-0.135,-0.41 (active),-0.021,0.01,0.053,-0.02,,0.057,-0.105,0.123
STK26 isoform 3 (UniProt Q9P289),,,0.095,,0.008,,-0.001,-0.416,,
SLC40A1 (UniProt Q9NP59),-0.019,,0.111,-0.164,0.099,0.054,-0.035,-0.056,,0.018
SLCO4A1 (UniProt Q96BD0),,-0.687 (active),,0.016,,0.062,,,-0.334,0.012
STMN3 (UniProt Q9NZ72),-0.017,-0.08,0.009,,-0.023,,-0.023,-0.003,0.041,
SSX5 isoform 2 (UniProt O60225),0.042,0.082,,-0.476,,0.092,0.085,,-0.04,0.183
SLU7 (UniProt O95391),,0.006,0.054,-0.187,0.06,0.255,0.028,-0.099,-0.267,0.367 (active)
SMPD2 (UniProt O60906),0.015,,,0.106,0.107,-0.051,-0.031,,,0.03
SNAPC2 (UniProt Q13487),,0.08,-0.007,0.024,-0.129,0.01,,0.03,-0.537,-0.033
TAF11 (UniProt Q15544),0.003,,-0.085,-0.036,-0.06,0.026,0.102,0.023,,0
SLC41A1 (UniProt Q8IVJ1),-0.059,,0.141,-0.09,,0.136,-0.016,0.01,,0.113
SNRPD2 (UniProt K7EJB5),0.005,,-0.202,,0.014,,0.051,0.105,,
SKP2 (UniProt Q13309),-0.275,,-0.159,-0.098,-0.024,-0.075,-0.096,-0.024,,0.104

Target,log2 fold change (lapatinib),log2 fold change (pictilisib),log2 fold change (crizotinib),log2 fold change [1],log2 fold change (duvelisib),log2 fold change (gandotinib),log2 fold change (tozasertib),log2 fold change (doramapimod),log2 fold change (bafetinib),log2 fold change [2]
SLC12A6 isoform 2 (UniProt Q9UHW9),-0.019,,-0.051,,-0.023,,0.068,0.054,,
SRC isoform 2 (UniProt P12931),-0.001,-0.078,,0.151,0.001,0.061,0.098,,-0.153,-0.015
SLC35A3 isoform 2 (UniProt Q9Y2D2),-0.097,,-0.267,-1.02 (active),,0.215,0.032,0.095,,0.332
STK17B (UniProt O94768),,,-0.255,,0,,,-0.117,,
SYK (UniProt P43405),-0.086,0.017,,-0.479 (active),0.004,0.272,0.002,0.021,-0.236,0.261
SMC4 (UniProt C9JJ64),,0.006,,,,,,,-0.251,
SMC1B isoform 3 (UniProt Q8NDV3),0,-0.037,-0.019,,0.015,,0.26,-0.036,-0.093,
STAU1 isoform 3 (UniProt O95793),,0.048,0.049,-0.298,,0.112,,0.269,-0.086,0.078
SMYD3 (UniProt Q9H7B4),0.017,-0.018,-0.146,,0.062,,0.023,0.053,-0.062,
SLC25A36 (UniProt Q96CQ1),-0.019,,0.022,0.029,-0.122,0.024,-0.09,-0.011,,-0.006
SPAG1 (UniProt Q07617),-0.058,0.17,0,,,,,-0.025,-0.265,
TARDBP (UniProt K7EN94),,,,,,,0.257,,,
STAR (UniProt P49675),,,-0.123,0.117,0.017,0.156,0.063,0.019,,0.142
SZT2 (UniProt Q5T011),0.275,0.189,,-0.108,-0.081,-0.17,-0.097,,-0.214,0.22
SIN3B (UniProt O75182),,,-0.057,-0.318,,0.116,-0.095,0.584,,-0.611
SHC1 (UniProt P29353),,,,0.029,,-0.033,,,,0.009
SHB (UniProt Q15464),-0.07,,-0.044,-0.305,-0.034,0.186,,0.028,,-0.129
SNAP23 isoform 2 (UniProt O00161),0.075,,,0.188,,-0.054,-0.185,,,-0.163
SMARCA4 isoform 4 (UniProt P51532),-0.072,,0,0.024,-0.068,-0.007,0.136,-0.048,,-0.012
STK38L (UniProt Q9Y2H1),,,-0.059,,-0.007,,-0.009,-0.025,,
STK17A (UniProt Q9UEE5),,,,0.315,,-0.001,,,,-0.197
